Results: PubChem BioAssay AID2732 (Emory University Molecular Libraries Screening Center, 2010)
The whole screen tested about 220,000 compounds, of which about 8,200 (3.7%) were called active. This is one part of a sample in which actives are shown more often than they occur. Values without a mark were called inactive.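 Rule for the calls: active = compounds that reduced the stress-induced luciferase reporter signal by more than about 70% of percent inhibition (limit read from the data); inactive = the rest.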

test: inhibitors of CHOP promoter induction, primary screen, cell-based, unfolded protein response, luciferase reporter (AID 2732); conditions: CHO-K1 CHOP-promoter luciferase, tunicamycin-induced, 15-18 h; at 10 µM; active compounds read high;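 note: 0% = tunicamycin plus vehicle and 100% = wells without tunicamycin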

Row | Compound | inhibition
1 | Cc1ccc(OCC(=O)c2cc(C)n(Cc3ccco3)c2C)c([N+](=O)[O-])n1 | 31%
2 | Cc1cc(NC(=O)OC(C)C)ccc1-c1ccc(NC(=O)OC(C)C)cc1C | 25.1%
3 | C=CCn1c(SCc2c(C)noc2C)nc2sc3c(c2c1=O)CCC(C)C3 (centres undefined) | 25.9%
4 | COc1ccc(C(CCNCc2ccccc2F)c2ccc(F)cc2)cc1 (centres undefined) | 79.4% (active)
5 | O=C(NC(=S)Nc1ccc2oc(=O)ccc2c1)c1ccc(-c2cccc(Cl)c2Cl)o1 | 80.2% (active)
6 | Cc1ccc(NC(=O)C(C)c2cccc(C(=O)c3ccccc3)c2)cc1 (centres undefined) | 19.2%
7 | CCOc1ccc(C2c3[nH]c4ccccc4c3CCN2Cc2cccn2-c2ncccn2)cc1 (centres undefined) | -20%
8 | C=CCn1c(C)cc(C2=NNC(=NCC)SC2)c1C | 105% (active)
9 | COCCN(CCOC)C(=S)Nc1ccccc1Cl | 15.1%
10 | Cc1cccc2c1-c1sc(C(=O)NCCCN3CCc4ccccc4C3)cc1CO2 | 35.6%
11 | CC1=NNC(=O)C1CCC(=O)N/N=C(\C)c1ccc(Cl)cc1 (centres undefined) | 5.21%
12 | Cc1ccc(-c2csc(-c3cc(C)on3)n2)cc1 | -14.2%
13 | Cc1cccc(-[n+]2c(-c3cccc(Br)c3)[nH]c3nc4ccccc4nc32)c1 | 18.3%
14 | CSC1=NC2(C)CCCCC2C12C=CC(=O)C=C2 (centres undefined) | -8.01%
15 | CCOC(=O)c1sc(=S)n2c1[nH]c(=O)c1ccc(C(=O)OC)cc12 | 90.7% (active)
16 | COC(=O)c1ccc(COc2cc([N+](=O)[O-])cc3cccnc23)cc1 | 5.56%
17 | NC(=O)c1c(NC(=O)CSc2nc(N)cc(=O)[nH]2)sc2c1CCCC2 | 15.3%
18 | CC(=O)Nc1nc2c(s1)C(=O)NCC(C)(C)C2 | 12.8%
19 | O=C(N/N=C/c1ccc(OCc2ccccc2)cc1)c1ccc(O)cc1 | -37.6%
20 | CC1=NN(C(=O)c2ccc(Br)cc2)C(O)(c2ccccc2)C1 (centres undefined) | 16.6%
21 | O=S(=O)(c1cccc(-c2nnc3n2CCCCC3)c1)N1CCOCC1 | 7.35%
22 | O=C(N/N=C/c1ccco1)c1csc2c1CCCC2 | -20.7%
23 | O=c1oc2ccccc2cc1-c1csc(Nc2ccc(O)cc2)n1 | -72.5%
24 | COc1cc(NC(=O)c2ccc(CNc3c(N4CCCC4)c(=O)c3=O)cc2)cc(OC)c1OC | -0.87%

Row | Compound | inhibition
25 | CCN(CC(=O)Nc1ccc(S(=O)(=O)N2CCCC2)cc1)CC(=O)Nc1cccc(OC)c1 | 2.69%
26 | COc1ccc(CC(=O)Nc2ccc(C(=O)NC(C)(C)C)cc2)cc1 | 19.1%
27 | O=C(NC(=S)Nc1cccc2c(O)cccc12)c1cccc(Br)c1 | 32.1%
28 | Cc1ccc(Nc2nc(-c3ccc(O)cc3O)cs2)nc1 | 88.9% (active)
29 | CCOn1c(SC(C)C)nc2ccccc2c1=O | -9.05%
30 | COc1ccc(C(=O)/C=C/Nc2ccccn2)cc1 | 73.5% (active)
31 | CCN1CCN(c2nc(Nc3cc(OC)ccc3OC)nc(Nc3cc(OC)ccc3OC)n2)CC1 | -5.76%
32 | Cc1ccc(NC(=O)CN(C)Cc2ccc(F)cc2)c([N+](=O)[O-])c1 | 71.6% (active)
33 | COc1cc(C(F)(F)F)nc2c(Br)c(C(C)(C)C)nn12 | 15%
34 | NC(=O)NC(=O)CSc1nc2cc([N+](=O)[O-])ccc2n1-c1cccc(C(F)(F)F)c1 | 76.3% (active)
35 | COc1cc(C2CC(=O)c3cnc(NC(C)=O)nc3C2)cc(OC)c1OC (centres undefined) | 30.2%
36 | COc1ccc(N2CCN(c3ccc([N+](=O)[O-])nc3)CC2)cc1 | 10.8%
37 | COCc1cc(=O)oc2cc(NS(=O)(=O)c3ccc(C)cc3)ccc12 | 9.01%
38 | COc1cc(C(CCN2CCN(c3ccccc3)CC2)c2c(OC)cc(OC)c3ccc(=O)oc23)cc(OC)c1OC (centres undefined) | -15.7%
39 | O=c1ccn(Cc2ccccc2Cl)cc1 | 68.6%
40 | Cc1ccc(Nc2nc(CSc3nnnn3-c3ccccc3)cc(=O)[nH]2)cc1 | 81.8% (active)
41 | O=C(C[n+]1cc(-c2ccc(Cl)c(Cl)c2)n2c1CCC2)c1cccs1 | -8.35%
42 | c1ccc(C2c3[nH]c4ccccc4c3CCN2Cc2cccn2-c2cccnc2)nc1 (centres undefined) | -19.1%
43 | O=C(CN1CCN(Cc2ccc(F)cc2Cl)C1=O)NCc1cccs1 | 5.73%
44 | COc1ccc(N2C(=O)C3C(C2=O)C(C(=O)c2ccccc2)N2CCCC32)cc1 (centres undefined) | 11.9%
45 | O=C(Nc1ccccc1N1CCN(C(=O)c2ccccc2)CC1)c1ccc2c(c1)OCO2 | 40%
46 | CCCCn1c(=S)[nH]c2ccccc2c1=O | -18.6%
47 | Cc1cccc(OCCC(=O)Nc2cc(S(=O)(=O)N3CCCCC3)ccc2N2CCOCC2)c1 | 40.4%
48 | Cc1cc(Nc2ccc(N3CCOCC3)cc2)c2cccc(C)c2n1 | -27.9%

Row | Compound | inhibition
49 | Cc1cc(C(=O)Nc2ccccc2N2CCOCC2)c2ccccc2n1 | 26.9%
50 | O=C(COc1ccc(Cl)cc1)N1CCN(S(=O)(=O)c2ccc(Cl)cc2)CC1 | 42.3%
51 | COC(=O)c1sc(C(F)(F)F)c(-c2ccccc2)c1S(=O)(=O)N(C)C | 21.3%
52 | CC(=O)Nc1nonc1-c1nc2ccccc2n1Cc1ccccn1 | 33.7%
53 | Cc1cc(N2CCN(C)CC2)nc2ccc(NC(=S)N3CCOCC3)cc12 | 2.29%
54 | CC(C)(C)c1ccc(/C=C2\Oc3c(ccc(O)c3CN3CCN(CCO)CC3)C2=O)cc1 | -15.1%
55 | O=C(NCC1COc2ccccc2O1)C1(c2ccccc2)CCCC1 (centres undefined) | 17.7%
56 | Cc1ccc(Oc2cc(NC(=O)CCCn3nc(C)c([N+](=O)[O-])c3C)cc([N+](=O)[O-])c2)cc1 | 71.1% (active)
57 | O=C(O)C1=C[C@H](c2cccs2)C[C@H](OCCCCO)O1 | -3.52%
58 | Cn1cccc1/C=C1\SC(=S)N(NC(=O)c2ccc(Cl)cc2)C1=O | 20.4%
59 | Cc1ccccc1OCC(O)CN1CCN(c2ccccn2)CC1 (centres undefined) | 15.9%
60 | S=c1[nH]c2ccccc2c2ccccc12 | -2.18%
61 | CCOC(=O)c1ccn(-c2nc(-c3ccco3)cc(C(F)(F)F)n2)n1 | 7.61%
62 | Cc1nc(-c2nnc(SCC(=O)Nc3cc(C(F)(F)F)cc(C(F)(F)F)c3)n2C)cs1 | 61.4%
63 | O=C(Nc1ccc(Cl)cc1)Nc1ccc(C(=O)N2CCOCC2)cc1 | 33.4%
64 | COC(=O)c1ccc(Oc2nc(Nc3ccc(F)cc3)nc(N3CCCC3)n2)cc1 | 73.6% (active)
65 | COc1ccc(Cl)cc1S(=O)(=O)N1CCC(O)(c2ccc(Cl)cc2)CC1 | 19.7%
66 | COc1ccccc1-c1c(C#N)c(N)nc2c1CCC2 | -1.63%
67 | COc1ccc(CCN2C(=O)c3[nH]nc(-c4ccccc4O)c3C2c2ccc(C)cc2)cc1OC (centres undefined) | 75.2% (active)
68 | Cc1ccc(S(=O)(=O)NC(=O)N2CCCN(Cc3ccc(F)cc3)CC2)cc1 | 9.07%
69 | COc1ccc(CS(=O)/C(Cl)=C(/Cl)C(=O)Nc2ccc(OC)nc2)cc1 (centres undefined) | 107% (active)
70 | CC1Cc2ccccc2N1CC(=O)Nc1ccc(S(N)(=O)=O)cc1 (centres undefined) | -11.8%
71 | C[C@H](NC(=O)OC(C)(C)C)c1nnc(SCC(N)=O)o1 | 26.6%
72 | Cc1ccc(CNC(=O)CC2Sc3ccccc3NC2=O)cc1 (centres undefined) | -5.1%

Row | Compound | inhibition
73 | CSc1nnc(-c2ccc(C(F)(F)F)cn2)o1 | -2.28%
74 | CCOC(=O)Nc1ccc(NC(=O)OCC)cc1 | 26.9%
75 | COc1ccc(NC(=O)/C(C#N)=C\c2cc(OC)c(OCc3ccc(C(=O)O)cc3)cc2Br)cc1 | 103% (active)
76 | FC(F)(F)c1nc2ccccc2nc1N/N=C/c1ccc(Cl)cc1 | 70.3% (active)
77 | Clc1ccc(CSc2nnc3c(n2)[nH]c2ccccc23)cc1 | 10.8%
78 | NC(=O)c1sc2nc3c(c(-c4ccccc4)c2c1N)CCC3 | 70.9% (active)
79 | Cc1ccc(-c2nc(CS(=O)CC(=O)N3CCN(c4ncccn4)CC3)c(C)o2)cc1 (centres undefined) | 44.5%
80 | CC(=O)NCc1ccc(S(=O)(=O)NC2CCN(Cc3ccccc3)CC2)cc1 | -10.7%
81 | COc1cc(SC#N)ccc1N=Cc1c(C)[nH]n(-c2ccc(C)cc2)c1=O | 107% (active)
82 | Cc1ccc(NC(=O)/C(=C\c2ccccc2)NC(=O)c2ccco2)cc1 | 10.2%
83 | CCCC(=O)Nc1nnc(-c2ccccc2)o1 | 0.67%
84 | Cc1cccc(C(=O)NNC(=O)c2cccc([N+](=O)[O-])c2)c1 | 3.14%
85 | CCn1c2ccccc2c2cc(NC(=S)N3CCOCC3)ccc21 | 30.3%
86 | CCOC(=O)c1ccc(S(=O)(=O)N(CCO)Cc2cc3cc(OC)c(OC)cc3[nH]c2=O)cc1 | 23.6%
87 | C/C=C\C=C\C(=O)N1CC2(CC(c3cccc(NC(=O)/C(C)=C\C)c3)=NO2)C[C@H]1C(N)=O (some centres undefined) | -9.78%
88 | c1ccc(CSc2nnc(-c3ccco3)c(-c3ccco3)n2)cc1 | -37.2%
89 | O=C(CSc1nnc(-c2ccccn2)n1-c1ccccc1)Nc1ccc2c(c1)OCO2 | 14.5%
90 | O=C1C=CC(=O)N1c1ccc(N2CCCCC2)cc1 | 94% (active)
91 | CC/C(=N\NC(=S)NC(C)C)c1ccc(OC(F)F)cc1 | 11.9%
92 | O=C(Nc1cccc2c1N(C(=O)c1ccco1)CCC2)c1ccco1 | -8%
93 | OCC1(Cc2ccccc2C(F)(F)F)CCN(Cc2ccncc2)CC1 | 1.13%
94 | COc1ccc(NC(=O)Nc2ccc3nsnc3c2)cc1 | 4.53%
